Reference: PubChem BioAssay
Calls of active or inactive are those of the source.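 How the source made its calls: active means GFP response above 150% of the DMSO control; inconclusive means Fewer than 70 cells counted for a yeast strain; inactive means the rest.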

Assay: modulators of MEP2-GFP levels in yeast, confirmation, S. cerevisiae, flow cytometry GFP, cherry picks (AID 2272);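 further: ratio of well signal to plate DMSO mean so 100% equals DMSO level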
Conditions: S. cerevisiae MEP2-GFP strain, 3 h, at 10 µM, hits give high values

Structure (SMILES)	GFP response vs DMSO
O=C(Nc1cccnc1)c1ccc(-c2ccc(Cl)cc2)o1	97.8% (inactive)
Oc1c(N=Nc2ccccn2)ccc2ccccc12	104% (inactive)
Cc1cccn2c(=O)c3cc(C(=O)NCCc4ccccc4)c(=N)n(CCCn4ccnc4)c3nc12	103% (inactive)
Cc1ccc(CS(=O)(=O)c2ncc(Cl)c(C(=O)Nc3nnc(C(C)C)s3)n2)cc1	103% (inactive)
Oc1ccc2ccccc2c1N=Nc1nccs1	116% (inactive)
Oc1c(CN2CCN(c3ccc(F)cc3)CC2)cc(Cl)c2cccnc12	187% (active)
Oc1ccc(Br)cc1/C=N/Nc1ccccn1	129% (inactive)
O=C(/C=C/Sc1ncn[nH]1)c1ccc(Cl)cc1	114% (inactive)
C/C(=N\Nc1ncnc2sc(C)c(C)c12)c1ccccn1	967% (active)
CC(=O)Nc1ccc(Nc2cc(C)nc3c(-c4ccc(Cl)cc4)c(C)nn23)cc1	100% (inactive)
O=C1C=CC(=O)N1c1ccc(N2CCCCC2)cc1	87.8% (inactive)
CCn1c(/C=C/c2ccc([N+](=O)[O-])o2)nc2ccccc2c1=O	418% (active)
COc1ccc(C(=O)NC(=S)NNC(=O)CCc2ccccc2)cc1	116% (inactive)
Cc1ccc(-c2noc(CCC(=O)Nc3ccccc3C)n2)cc1	106% (inactive)
Nc1c(C(=O)c2cccs2)sc2nsc(SCCN3CCCCC3)c12	241% (active)
Cc1[nH]c(-c2ccccn2)nc(=S)c1Cl	118% (inactive)
CCCCC(=O)O[C@]1(C(=O)CO)CC[C@H]2[C@@H]3CCC4=CC(=O)CC[C@]4(C)[C@H]3[C@@H](O)C[C@@]21C	105% (inactive)
